Screens deposited in PubChem BioAssay by National Center for Advancing Translational Sciences (NCATS).
Pf growth 96h – Primary qHTS for delayed death inhibitors of the malarial parasite plastid, 96 hour incubation; 6.9% of 320,000 active; AID 504834, 2011; P. falciparum luciferase reporter growth, 96 h; Potency, µM (titrated, usually from 28.7 µM), for inactives: at the highest dose activity change, negative = inhibition, most hits filed as inhibitors; further: on the % scale 0 is the no-effect control and ±100 the full control effect
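Delayed-death screen, second-generation endpoint: infected erythrocytes, 2% hematocrit, 0.05% parasitemia final; 96 hours at 37 C, 5% CO2; luciferase detection reagent; luminescence decrease equals reduced growth.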
HCV inhibitor – qHTS Assay for Inhibitors of Hepatitis C Virus (HCV); Huh7.5.1 HCVcc-Cre infection, luciferase reporter, 44 h; Potency, µM (series often up to 41.8 µM), without a hit: at the highest dose activity change, negative = inhibition, most hits filed as inhibitors; 3.4% of 340,000 active; AID 651820, 2012; further: on the % scale 0 is the no-effect control and ±100 the full control effect
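Whole-lifecycle infectious HCVcc-Cre system; cells 1,000/well, compound then virus (~0.5 moi) added 4 h after plating, 44 h culture. Luciferase read 15 sec following 15 min substrate incubation, room temp.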
NS1 function inh – qHTS Assay for Inhibitors of Influenza NS1 Protein Function; Potency, µM (highest dose often 46.1 µM), for the others: top-dose activity, positive = more growth; 0.4% of 270,000 active; AID 2326, 2010; calls by dose curve; further: actives are rising curves; nearly all actives have a fitted effect of over 50% in size
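Growth recovery, yeast-based: influenza A NS1 expressed in S. cerevisiae causes slow growth, and suppressors are detected by OD600. The parent strain without NS1 is used as positive control.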
AMA1-RON2 inh – qHTS for Inhibitors of AMA1-RON; Towards Development of Antimalarial Drug Lead: Primary Screen; Plasmodium falciparum AMA1 (3D7) - RON2 peptide interaction; AlphaScreen AMA1-biotinylated RON2 peptide binding; Potency, µM (doses to about 58.2 µM), inactives show at the top dose activity change, negative = inhibition, actives largely listed as inhibitors; 0.2% of 360,000 active;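 further: 0% = vehicle wells and -100% = peptide control; nearly all actives have a fitted effect of over 45% in size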
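AMA1 (3D7) with his tag at 25 nM final met compounds first, then biotinylated RON2 peptide at 25 nM; detection used donor plus acceptor beads, 10 µg/mL apiece, read by AlphaScreen after 30 min at room temperature.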
Pf growth 48h – Primary qHTS for delayed death inhibitors of the malarial parasite plastid, 48 hour incubation | P. falciparum luciferase growth in erythrocytes, 48 h | Potency, µM (top dose mostly 28.7 µM), for inactives: at the highest dose activity change, negative = inhibition, most hits filed as inhibitors | 5.9% of 310,000 active | AID 504832, 2011; further: on the % scale 0 is the no-effect control and ±100 the full control effect
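Here the parasites carry a stable luciferase gene and grow inside erythrocytes in Albumax-based RPMI medium with compound for one erythrocytic cycle. Activity is scored as loss of luminescent signal.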
SARS PLpro yeast – qHTS of Yeast-based Assay for SARS-CoV PLP. 0.19% of 330,000 active. S. cerevisiae expressing SARS-CoV PLpro, growth rescue. Potency, µM (top dose mostly 32.9 µM), for inactives: at the highest dose activity, positive = growth rescue, usual class: activators; calls by dose curve; further: 0% is about no effect; nearly all actives have a fitted effect of over 55% in size
* hit, by the source's call; ? = inconclusive; / = no result given; [ ] = another dose, or the depositor's remark. In the library only some 12% were active in any assay of this set; here they are far more common. Unless noted, the call rests on the fitted dose curve; in most records, active means well fitted curve in the direction sought with a large enough effect; inconclusive means small, poorly fitted or top-dose-only effect, or another doubt; inactive means no such curve, though single readings can be large; an effect the other way counts as inactive or inconclusive. Potency means the concentration at half of the fitted maximal effect.

SMILES	Pf growth 96h	HCV inhibitor	NS1 function inh	AMA1-RON2 inh	Pf growth 48h	SARS PLpro yeast
O=C(C1CCN(S(=O)(=O)N2CCC3(CC2)OCCO3)CC1)N1CCc2ccccc2C1	5.2µM*	-10%	-9%	-10%	/	3%
O=C(CN(Cc1ccco1)C(=O)CCC(=O)Nc1ccccn1)NCc1ccccc1	1%	0%	-2%	16%	1%	1%
CCCn1c(C)nc2cc(Cl)c(N3CCN(c4nc(-c5ccc(C)cc5)cs4)CC3)cc21	5.2µM*	?	-46%	23%	8.3µM*	-15%
O=C(c1ccco1)N1CCN(C2CN(Cc3cn(Cc4ccccc4C(F)(F)F)nn3)S(=O)(=O)C2)CC1 (centres undefined)	/	/	/	-2%	/	/
COCCn1c(SCC(=O)c2c[nH]c3ccccc23)nnc1-c1ccncc1	?	5%	19%	5%	?	5%
CS(=O)(=O)c1sc(C#N)c2c1C(=O)CC(c1ccccc1)C2 (centres undefined)	?	?	-71%	0%	12µM*	-6%
Cc1cccc(C)c1NC(=O)CSc1cc(C(=O)c2nccn2C)c2ccccc2n1	-1%	2%	19%	-19%	14%	-5%
COc1c(Cl)cc(Cl)cc1/C=N/NC(=O)c1nnn(-c2nonc2N)c1CN1CCC(C)CC1	-12%	?	-5%	-5%	?	-3%
CCOC(=O)c1c(C)c(C(=O)NCc2cccnc2)c(C)n1CC	3.7µM*	2%	-1%	0%	-2%	-1%
O=C1C2CCCN2C(=O)N1CCCCN1CCN(CCO)CC1 (centres undefined)	14%	22%	1%	3%	-14%	-2%
[O-]/C(=C(\C(=S)Nc1ccc(Cl)cc1)[n+]1ccccc1)c1ccc(OC(F)F)cc1	-5%	11µM*	/	58%	10µM*	2%
COC(=O)[C@@]1(Cc2ccccc2)[C@H]2c3cc(C(=O)N4CCCC4)n(Cc4ccsc4Br)c3C[C@H]2CN1C(=O)c1ccccc1	3.3µM*	4%[8.37 µM]	-3%	/	?	-16%
CN(CC(=O)Nc1ccc(N2CCOCC2)cc1)C(=O)CCNC(=O)c1ccc(Br)cc1	-1%	4%	/	-12%	-11%	-6%
COc1ccc(NC(=O)c2ccc(Cl)c(S(=O)(=O)N3CCc4ccccc4C3)c2)cn1	/	11µM*	?	-10%	1.9µM*	-10%
COC(=O)[C@@]1(Cc2ccc(OC)cc2)[C@H]2c3cc(C(=O)N4CCCC4)n(Cc4ccc(C)c(F)c4F)c3C[C@H]2CN1C(=O)c1ccccc1	/	/	/	-16%	/	/
CCN1C(=O)/C(=C\c2ccc3c(c2)OCO3)C(C(=O)OC)=C1C	1.9µM*	-16%	-18%	-23%	3%	-8%
CCOC(=O)C1(C)CCCN(C(=O)c2cccs2)C1 (centres undefined)	/	/	/	0%	/	/
O=C(COC(=O)c1c2c(nc3ccccc13)CCN(Cc1ccccc1)C2)Nc1c(F)cccc1F	10µM*	?	24%	-4%	0%	0%
COc1cccc(-n2c(SCC(=O)O)nnc2-c2cccnc2)c1	?	6%	4%	0%	16%	1%
COc1ccc(C(C)(C)C)cc1NC(=O)c1cccc(S(=O)(=O)N2CCN(C(C)=O)CC2)c1	?	-23%	11%	14%	?	3%
CCC1CN(C(=O)N2CCC(C(=O)NCCc3ccc(OC)cc3OC)CC2)c2ccccc2O1 (centres undefined)	?	13µM*	-3%	-10%	?	1%
CCCCOc1ccc(Cc2c(O)nc(SC)[nH]c2=O)cc1	-7%	26%	11%	-3%	12%	-1%
O=C(C[C@H]1C/C=C\C[C@H](NC(=O)OCC2c3ccccc3-c3ccccc32)C(=O)OC[C@@H]2CCCN2C1=O)NCCO	/	7%	/	20%	/	-2%
COc1ccccc1CNC(=O)c1oc2ccc(S(=O)(=O)N3CCCC3)cc2c1C	209%	?	17%	-11%	2.9µM*	3%
CN(C)S(=O)(=O)c1cccc(NC(=O)c2cc([N+](=O)[O-])ccc2N2CCCCC2)c1	?	?	/	0%	13µM*	-18%
SMILES	Pf growth 96h	HCV inhibitor	NS1 function inh	AMA1-RON2 inh	Pf growth 48h	SARS PLpro yeast
CC(=O)C12CCCCC1CC1C3CC(C)C4(O)CC(=O)CCC4(C)C3CCC12C (centres undefined)	9.3µM*	-13%	-3%	-1%	0%	-2%
CCc1cc2c(=O)c(-c3cscn3)coc2c(CN(C)C)c1O	?	-7%	6%	3%	12µM*	-16%
C=CC1=C(C(=O)O)N2C(=O)[C@@H](NC(=O)C(N=O)c3csc(N)n3)[C@H]2SC1 (some centres undefined)	2%	/	/	/	-11%	/
COc1ccccc1CNC(=O)C(C)Sc1ccc(C)cc1 (centres undefined)	16%	-2%	-6%	21%	2%	0%
COc1ccc(N(C(=O)c2snc(C(N)=O)c2N)C(C(=O)NC2CCCC2)c2ccco2)cc1 (centres undefined)	-25%	-20%	4%	-11%	?	-1%
CC(=O)O[C@H]1C[C@@H]2CC[C@@H]3[C@H](CC[C@]4(C)C(=O)CC[C@@H]34)[C@@]2(C)C[C@@H]1OC(C)=O	?	20%	/	-3%	?	-3%
CCOC(=O)c1[nH]c(C)c(C(=O)NC2CCCCCC2)c1C	9.3µM*	2%	-9%	10%	10%	10%
CN1CCN(C(=O)c2ccccc2NC(=O)c2ccccc2)CC1	?	10%	-14%	0%	-8%	2%
Cn1c(=O)c2ccccc2n(CC(=O)N2CCCc3ccccc32)c1=O	1%	-14%	-1%	-13%	-11%	11%
N#C/C=C/N1CCC(Cc2ccccc2)CC1	-2%	-14%	10%	-15%	2%	-2%
Cc1ccc(S(=O)(=O)NC(=O)Cn2nnc(-c3ccccc3)c2COc2ccc3ccccc3c2)cc1	/	/	/	3%	/	/
Cc1ccc(Nc2nc3ccccc3[nH]2)nc1	?	?	-13%	?	3.3µM*	19%
CC(C)c1ccccc1-n1c(SCC(=O)N2CCN(c3ccccc3)CC2)nnc1-c1cccnc1	8.3µM*	1%	2%	-5%	?	-3%
CC(=O)c1cc2c(cc1NC(=O)Cn1nc(-c3ccc(C)cc3)ccc1=O)OCO2	-22%	11µM*	1%	15%	?	1%
